Legend:
Experiment in all cases: DAPPL (digital affinity profiling via proximity ligation, sequencing); 10 mM Tris-HCl pH 7.5, 50 mM NaCl, 1 mM DTT, 4% glycerol, room temperature, 30 min; GST-TFs on glutathione beads, 16-mer random dsDNA library, 0.1% formaldehyde crosslink after washing; high values mean tight binding
Settings in all cases: protein: recombinant; tags: N-terminal GST; dsDNA, one strand shown
FLI1 = biological target: T1, FLI1 (Homo sapiens, UniProt Q01543 1-452)
T1 sequence: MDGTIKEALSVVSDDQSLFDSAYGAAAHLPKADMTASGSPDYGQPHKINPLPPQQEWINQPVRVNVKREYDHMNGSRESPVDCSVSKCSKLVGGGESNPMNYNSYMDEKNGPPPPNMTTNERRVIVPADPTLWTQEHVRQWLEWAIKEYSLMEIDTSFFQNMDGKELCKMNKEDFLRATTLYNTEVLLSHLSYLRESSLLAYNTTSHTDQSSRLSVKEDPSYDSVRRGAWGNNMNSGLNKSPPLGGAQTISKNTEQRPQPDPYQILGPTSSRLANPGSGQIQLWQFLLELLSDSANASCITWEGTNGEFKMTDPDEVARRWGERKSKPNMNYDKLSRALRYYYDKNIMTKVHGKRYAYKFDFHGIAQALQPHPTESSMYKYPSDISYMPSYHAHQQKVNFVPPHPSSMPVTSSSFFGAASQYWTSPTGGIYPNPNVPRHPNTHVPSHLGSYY
Method in brief: (§1)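 After expression in yeast as GST fusions, human transcription factors were bound to glutathione beads, DNA-barcoded and mixed with a tag-only sample. The pools were incubated with 200 nmole of a 16-mer random double-stranded DNA library in Tris/NaCl/DTT/glycerol buffer (30 min, room temperature), washed and crosslinked with 0.1% formaldehyde. Proximity ligation with BsaI/T4 ligase ran for 1 h at 37 °C, before PCR amplification and sequencing on an Illumina NextSeq500. Binding signal is a hexamer's read frequency for a factor divided by its frequency for the tag-only sample.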

ELK1 = biological target: T2, ELK1 (Homo sapiens, UniProt P19419 1-428)
T2 sequence: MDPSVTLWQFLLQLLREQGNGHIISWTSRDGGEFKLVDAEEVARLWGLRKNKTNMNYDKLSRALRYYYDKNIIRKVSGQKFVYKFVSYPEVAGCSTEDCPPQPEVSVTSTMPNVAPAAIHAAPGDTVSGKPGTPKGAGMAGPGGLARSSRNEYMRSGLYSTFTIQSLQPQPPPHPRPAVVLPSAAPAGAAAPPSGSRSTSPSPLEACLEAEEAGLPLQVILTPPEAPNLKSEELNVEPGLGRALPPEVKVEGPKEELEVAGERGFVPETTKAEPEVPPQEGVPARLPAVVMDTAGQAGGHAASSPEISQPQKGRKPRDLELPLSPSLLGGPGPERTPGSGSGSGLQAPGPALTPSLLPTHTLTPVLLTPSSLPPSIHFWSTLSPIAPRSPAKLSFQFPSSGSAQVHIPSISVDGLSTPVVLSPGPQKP
Method in brief: as §1

GABPA = biological target: T3, GABPA (Homo sapiens, UniProt Q06546 1-454)
T3 sequence: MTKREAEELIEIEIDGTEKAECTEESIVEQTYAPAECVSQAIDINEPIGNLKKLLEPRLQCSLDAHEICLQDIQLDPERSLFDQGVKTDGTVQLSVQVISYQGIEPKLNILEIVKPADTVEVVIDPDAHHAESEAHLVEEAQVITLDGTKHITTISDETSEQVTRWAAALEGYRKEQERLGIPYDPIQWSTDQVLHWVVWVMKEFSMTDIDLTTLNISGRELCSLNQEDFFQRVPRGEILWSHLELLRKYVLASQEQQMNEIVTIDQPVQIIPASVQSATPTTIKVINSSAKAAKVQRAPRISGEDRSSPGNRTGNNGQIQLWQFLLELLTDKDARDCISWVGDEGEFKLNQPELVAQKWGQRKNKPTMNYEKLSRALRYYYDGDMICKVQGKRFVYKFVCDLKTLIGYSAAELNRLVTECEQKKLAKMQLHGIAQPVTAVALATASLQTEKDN
Method in brief: as §1

ERG = biological target: T4, ERG (Homo sapiens, UniProt P11308 1-479)
T4 sequence: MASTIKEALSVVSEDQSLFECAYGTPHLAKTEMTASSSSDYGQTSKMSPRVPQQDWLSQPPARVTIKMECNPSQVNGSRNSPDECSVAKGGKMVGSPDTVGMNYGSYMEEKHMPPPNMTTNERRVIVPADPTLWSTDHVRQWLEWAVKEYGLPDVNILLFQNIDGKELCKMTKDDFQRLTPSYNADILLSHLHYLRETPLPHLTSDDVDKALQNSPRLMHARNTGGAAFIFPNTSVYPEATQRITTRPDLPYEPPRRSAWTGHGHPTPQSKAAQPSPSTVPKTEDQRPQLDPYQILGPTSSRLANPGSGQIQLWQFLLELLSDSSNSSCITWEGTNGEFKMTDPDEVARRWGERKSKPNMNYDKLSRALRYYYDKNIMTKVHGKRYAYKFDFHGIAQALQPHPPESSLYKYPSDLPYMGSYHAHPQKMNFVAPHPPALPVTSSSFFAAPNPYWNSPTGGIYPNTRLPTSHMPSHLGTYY
Method in brief: as §1

ELF1 = ELF1 (Homo sapiens, UniProt P32519 1-619)
Method in brief: as §1

EHF = biological target: T5, EHF (Homo sapiens, UniProt Q9NZC4 1-300)
T5 sequence: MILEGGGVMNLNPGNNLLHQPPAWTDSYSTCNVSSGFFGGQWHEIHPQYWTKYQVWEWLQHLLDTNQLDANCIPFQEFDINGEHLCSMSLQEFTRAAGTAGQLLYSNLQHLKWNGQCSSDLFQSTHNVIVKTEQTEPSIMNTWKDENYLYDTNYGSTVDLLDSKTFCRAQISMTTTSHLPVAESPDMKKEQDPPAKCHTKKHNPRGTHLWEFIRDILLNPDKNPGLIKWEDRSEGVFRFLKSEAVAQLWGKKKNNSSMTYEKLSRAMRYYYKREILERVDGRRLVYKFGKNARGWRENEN
Method in brief: as §1

SPI1 = SPI1 (Homo sapiens, UniProt P17947 1-270)
Method in brief: as §1

SPIB = SPIB (Homo sapiens, UniProt Q01892 1-262)
Method in brief: as §1

ELK3 = biological target: T6, ELK3 (Homo sapiens, UniProt P41970 1-407)
T6 sequence: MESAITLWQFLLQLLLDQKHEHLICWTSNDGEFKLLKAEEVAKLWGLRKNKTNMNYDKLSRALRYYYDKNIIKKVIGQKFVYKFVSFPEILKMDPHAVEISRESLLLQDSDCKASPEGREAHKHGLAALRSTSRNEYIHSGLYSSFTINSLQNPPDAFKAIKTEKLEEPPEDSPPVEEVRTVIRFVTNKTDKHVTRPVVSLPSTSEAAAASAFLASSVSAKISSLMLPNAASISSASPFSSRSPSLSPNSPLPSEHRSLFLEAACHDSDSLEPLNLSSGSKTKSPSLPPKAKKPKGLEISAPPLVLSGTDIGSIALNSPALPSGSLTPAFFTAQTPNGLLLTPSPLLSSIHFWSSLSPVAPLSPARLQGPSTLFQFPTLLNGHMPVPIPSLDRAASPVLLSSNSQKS
Method in brief: as §1

Chain of ELF1 (P32519 whole entry): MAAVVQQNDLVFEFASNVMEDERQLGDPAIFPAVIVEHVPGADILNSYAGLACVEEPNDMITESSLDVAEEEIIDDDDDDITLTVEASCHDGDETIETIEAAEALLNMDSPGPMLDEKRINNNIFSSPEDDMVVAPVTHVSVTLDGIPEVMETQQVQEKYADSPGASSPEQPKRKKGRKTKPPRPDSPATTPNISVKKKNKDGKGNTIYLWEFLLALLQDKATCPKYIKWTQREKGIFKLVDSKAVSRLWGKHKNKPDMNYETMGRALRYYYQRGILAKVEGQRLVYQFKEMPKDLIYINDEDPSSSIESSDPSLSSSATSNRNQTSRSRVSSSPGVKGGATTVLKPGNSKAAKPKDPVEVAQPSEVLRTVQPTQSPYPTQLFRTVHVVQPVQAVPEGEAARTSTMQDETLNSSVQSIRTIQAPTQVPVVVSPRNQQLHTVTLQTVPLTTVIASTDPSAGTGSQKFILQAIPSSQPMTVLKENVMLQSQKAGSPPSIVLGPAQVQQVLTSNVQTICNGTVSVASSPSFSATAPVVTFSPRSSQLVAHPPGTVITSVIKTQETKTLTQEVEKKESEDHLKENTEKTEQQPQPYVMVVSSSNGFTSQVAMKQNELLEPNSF
Chain of SPIB (Q01892 whole entry): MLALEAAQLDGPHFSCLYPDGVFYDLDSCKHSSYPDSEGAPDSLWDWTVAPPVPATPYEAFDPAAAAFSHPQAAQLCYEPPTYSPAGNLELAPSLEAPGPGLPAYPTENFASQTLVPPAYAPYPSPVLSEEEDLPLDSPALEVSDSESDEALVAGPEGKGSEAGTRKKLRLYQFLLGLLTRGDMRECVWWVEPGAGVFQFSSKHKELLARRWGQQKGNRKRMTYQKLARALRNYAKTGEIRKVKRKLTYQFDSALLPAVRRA

In the case of ACGTTA, the binding signal (FLI1) is reported as 1.11 fold enrichment (6-mer frequency, TF over GST control), the binding signal (ELK1) is reported as 1.14 fold enrichment (6-mer frequency, TF over GST control) and the binding signal (GABPA) is reported as 1.11 fold enrichment (6-mer frequency, TF over GST control). The binding signal (ERG) was 1.21 fold enrichment (6-mer frequency, TF over GST control), the binding signal (ELF1) was 1.19 fold enrichment (6-mer frequency, TF over GST control) and the binding signal (EHF) was 1.11 fold enrichment (6-mer frequency, TF over GST control). The binding signal (SPI1) was 1.19 fold enrichment (6-mer frequency, TF over GST control), the binding signal (SPIB) was 1.06 fold enrichment (6-mer frequency, TF over GST control) and the binding signal (ELK3) was 1.3 fold enrichment (6-mer frequency, TF over GST control).

— PMC7862700, “An all-to-all approach to the identification of sequence-specific readers for epigenetic DNA modifications on cytosine”
